# Source: the supplement of paper PMC4466140
# Columns and labels:
# Assay in all cases: SPOT peptide array binding signal intensity (averaged, normalized) (arbitrary units (background-subtracted, floor 0; scale differs between SH3 domains)); higher = stronger binding of the SH3 domain to the peptide
# AgAbp1 = target: AgAbp1
# Summary of the method: (§1)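 Cellulose membranes carried synthetic 15-mer peptides with cysteines swapped for serines. These were incubated overnight at 4°C with 10 μg/ml of GST-fused SH3 domains from four yeast species in TBS-based blocking buffer. Binding signal, detected with anti-GST antibody and quantified in Genespotter, is the normalized, background-subtracted spot intensity averaged over replicates, in arbitrary units specific to each domain.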
# AgBbc1 = target: AgBbc1
# Summary of the method: as §1
# AgBem1-D1 = target: AgBem1-D1
# Summary of the method: as §1
# AgBzz1-D1 = target: AgBzz1-D1
# Summary of the method: as §1
# AgBzz1-D2 = target: AgBzz1-D2
# Summary of the method: as §1
# AgCyk3 = target: AgCyk3
# Summary of the method: as §1
# AgFus1 = target: AgFus1
# Summary of the method: as §1
# AgHof1 = target: AgHof1
# Summary of the method: as §1
# AgHse1 = target: AgHse1
# Summary of the method: as §1
# AgLsb1 = target: AgLsb1
# Summary of the method: as §1
# AgLsb4 = target: AgLsb4
# Summary of the method: as §1
# AgMyo5 = target: AgMyo5
# Summary of the method: as §1
# AgNbp2 = target: AgNbp2
# Summary of the method: as §1
# AgRvs167 = target: AgRvs167
# Summary of the method: as §1
# AgSho1 = target: AgSho1
# Summary of the method: as §1
# AgSla1-D1-D2 = target: AgSla1-D1-D2
# Summary of the method: as §1
# AgSla1-D3 = target: AgSla1-D3
# Summary of the method: as §1
# CaAbp1-D1 = target: CaAbp1-D1
# Summary of the method: as §1
# CaAbp1-D2 = target: CaAbp1-D2
# Summary of the method: as §1
# CaBbc1 = target: CaBbc1
# Summary of the method: as §1
# CaBem1-D1 = target: CaBem1-D1
# Summary of the method: as §1
# CaBzz1-D1 = target: CaBzz1-D1
# Summary of the method: as §1
# CaBzz1-D2 = target: CaBzz1-D2
# Summary of the method: as §1
# CaCyk3 = target: CaCyk3
# Summary of the method: as §1
# CaFus1 = target: CaFus1
# Summary of the method: as §1
# CaHof1 = target: CaHof1
# Summary of the method: as §1
# CaHse1 = target: CaHse1
# Summary of the method: as §1
# CaLsb1 = target: CaLsb1
# Summary of the method: as §1
# CaLsb4 = target: CaLsb4
# Summary of the method: as §1
# CaMyo5 = target: CaMyo5
# Summary of the method: as §1
# CaNbp2 = target: CaNbp2
# Summary of the method: as §1
# CaRvs167 = target: CaRvs167
# Summary of the method: as §1
# CaRvs167-3 = target: CaRvs167-3
# Summary of the method: as §1
# CaSho1 = target: CaSho1
# Summary of the method: as §1
# CaSla1-D1-D2 = target: CaSla1-D1-D2
# Summary of the method: as §1
# CaSla1-D3 = target: CaSla1-D3
# Summary of the method: as §1
# ScAbp1 = target: ScAbp1
# Summary of the method: as §1
# ScBbc1 = target: ScBbc1
# Summary of the method: as §1
# ScBem1-D1 = target: ScBem1-D1
# Summary of the method: as §1
# ScBzz1-D1 = target: ScBzz1-D1
# Summary of the method: as §1
# ScBzz1-D2 = target: ScBzz1-D2
# Summary of the method: as §1
# ScCyk3 = target: ScCyk3
# Summary of the method: as §1
# ScFus1 = target: ScFus1
# Summary of the method: as §1
# ScHof1 = target: ScHof1
# Summary of the method: as §1
# ScHse1 = target: ScHse1
# Summary of the method: as §1
# ScLsb1 = target: ScLsb1
# Summary of the method: as §1
# ScLsb2 = target: ScLsb2
# Summary of the method: as §1
# ScLsb3 = target: ScLsb3
# Summary of the method: as §1
# ScLsb4 = target: ScLsb4
# Summary of the method: as §1
# ScMyo3 = target: ScMyo3
# Summary of the method: as §1
# ScMyo5 = target: ScMyo5
# Summary of the method: as §1
# ScNbp2 = target: ScNbp2
# Summary of the method: as §1
# ScPex13 = target: ScPex13
# Summary of the method: as §1
# ScRvs167 = target: ScRvs167
# Summary of the method: as §1
# ScSho1 = target: ScSho1
# Summary of the method: as §1
# ScSla1-D1-D2 = target: ScSla1-D1-D2
# Summary of the method: as §1
# ScSla1-D3 = target: ScSla1-D3
# Summary of the method: as §1
# SpAbp1-D1 = target: SpAbp1-D1
# Summary of the method: as §1
# SpBbc1 = target: SpBbc1
# Summary of the method: as §1
# SpBzz1-D1 = target: SpBzz1-D1
# Summary of the method: as §1
# SpBzz1-D2 = target: SpBzz1-D2
# Summary of the method: as §1
# SpCyk3 = target: SpCyk3
# Summary of the method: as §1
# SpHof1 = target: SpHof1
# Summary of the method: as §1
# SpHof1-2 = target: SpHof1-2
# Summary of the method: as §1
# SpHof1-3 = target: SpHof1-3
# Summary of the method: as §1
# SpHse1 = target: SpHse1
# Summary of the method: as §1
# SpLsb1 = target: SpLsb1
# Summary of the method: as §1
# SpLsb4 = target: SpLsb4
# Summary of the method: as §1
# SpMyo1 = target: SpMyo1
# Summary of the method: as §1
# SpNbp2 = target: SpNbp2
# Summary of the method: as §1
# SpPex13 = target: SpPex13
# Summary of the method: as §1
# SpRvs167 = target: SpRvs167
# Summary of the method: as §1
# SpSla1-D1-D2 = target: SpSla1-D1-D2
# Summary of the method: as §1
# SpSla1-D3 = target: SpSla1-D3
# Summary of the method: as §1
binder,measurement,setting,value
NIKVLLNPKLGKPVK,SPOT peptide array binding signal intensity,AgAbp1,15
same,SPOT peptide array binding signal intensity,AgBbc1,10.2
same,SPOT peptide array binding signal intensity,AgBem1-D1,4
same,SPOT peptide array binding signal intensity,AgBzz1-D1,13
same,SPOT peptide array binding signal intensity,AgBzz1-D2,73.5
same,SPOT peptide array binding signal intensity,AgCyk3,≤ 0
same,SPOT peptide array binding signal intensity,AgFus1,316
same,SPOT peptide array binding signal intensity,AgHof1,17
same,SPOT peptide array binding signal intensity,AgHse1,760
same,SPOT peptide array binding signal intensity,AgLsb1,≤ 0
same,SPOT peptide array binding signal intensity,AgLsb4,61
same,SPOT peptide array binding signal intensity,AgMyo5,2.5
same,SPOT peptide array binding signal intensity,AgNbp2,31.5
same,SPOT peptide array binding signal intensity,AgRvs167,4
same,SPOT peptide array binding signal intensity,AgSho1,108
same,SPOT peptide array binding signal intensity,AgSla1-D1-D2,39.5
same,SPOT peptide array binding signal intensity,AgSla1-D3,7.5
same,SPOT peptide array binding signal intensity,CaAbp1-D1,407
same,SPOT peptide array binding signal intensity,CaAbp1-D2,32.5
same,SPOT peptide array binding signal intensity,CaBbc1,15.2
same,SPOT peptide array binding signal intensity,CaBem1-D1,0.5
same,SPOT peptide array binding signal intensity,CaBzz1-D1,160
same,SPOT peptide array binding signal intensity,CaBzz1-D2,48.5
same,SPOT peptide array binding signal intensity,CaCyk3,≤ 0
same,SPOT peptide array binding signal intensity,CaFus1,968
same,SPOT peptide array binding signal intensity,CaHof1,≤ 0
same,SPOT peptide array binding signal intensity,CaHse1,9
same,SPOT peptide array binding signal intensity,CaLsb1,2
same,SPOT peptide array binding signal intensity,CaLsb4,16
same,SPOT peptide array binding signal intensity,CaMyo5,4.5
same,SPOT peptide array binding signal intensity,CaNbp2,325
same,SPOT peptide array binding signal intensity,CaRvs167,105
same,SPOT peptide array binding signal intensity,CaRvs167-3,752
same,SPOT peptide array binding signal intensity,CaSho1,700
same,SPOT peptide array binding signal intensity,CaSla1-D1-D2,2
same,SPOT peptide array binding signal intensity,CaSla1-D3,26
same,SPOT peptide array binding signal intensity,ScAbp1,48
same,SPOT peptide array binding signal intensity,ScBbc1,0.25
same,SPOT peptide array binding signal intensity,ScBem1-D1,7
same,SPOT peptide array binding signal intensity,ScBzz1-D1,32
same,SPOT peptide array binding signal intensity,ScBzz1-D2,207
same,SPOT peptide array binding signal intensity,ScCyk3,10.5
same,SPOT peptide array binding signal intensity,ScFus1,527
same,SPOT peptide array binding signal intensity,ScHof1,1.25
same,SPOT peptide array binding signal intensity,ScHse1,1460
same,SPOT peptide array binding signal intensity,ScLsb1,5.75
same,SPOT peptide array binding signal intensity,ScLsb2,1
same,SPOT peptide array binding signal intensity,ScLsb3,1.53e-05
same,SPOT peptide array binding signal intensity,ScLsb4,3
same,SPOT peptide array binding signal intensity,ScMyo3,1
same,SPOT peptide array binding signal intensity,ScMyo5,1
same,SPOT peptide array binding signal intensity,ScNbp2,29
same,SPOT peptide array binding signal intensity,ScPex13,4.5
same,SPOT peptide array binding signal intensity,ScRvs167,21.8
same,SPOT peptide array binding signal intensity,ScSho1,696
same,SPOT peptide array binding signal intensity,ScSla1-D1-D2,42
same,SPOT peptide array binding signal intensity,ScSla1-D3,7.75
same,SPOT peptide array binding signal intensity,SpAbp1-D1,30.5
same,SPOT peptide array binding signal intensity,SpBbc1,11.2
same,SPOT peptide array binding signal intensity,SpBzz1-D1,132
PSRRAPLQLPQLVNK,SPOT peptide array binding signal intensity,CaNbp2,324
same,SPOT peptide array binding signal intensity,CaRvs167,6
same,SPOT peptide array binding signal intensity,CaRvs167-3,≤ 0
same,SPOT peptide array binding signal intensity,CaSho1,6
same,SPOT peptide array binding signal intensity,CaSla1-D1-D2,21
same,SPOT peptide array binding signal intensity,CaSla1-D3,≤ 0
same,SPOT peptide array binding signal intensity,ScAbp1,13
same,SPOT peptide array binding signal intensity,ScBbc1,11.5
same,SPOT peptide array binding signal intensity,ScBem1-D1,11
same,SPOT peptide array binding signal intensity,ScBzz1-D1,12
same,SPOT peptide array binding signal intensity,ScBzz1-D2,10
same,SPOT peptide array binding signal intensity,ScCyk3,≤ 0
same,SPOT peptide array binding signal intensity,ScFus1,≤ 0
same,SPOT peptide array binding signal intensity,ScHof1,0.5
same,SPOT peptide array binding signal intensity,ScHse1,35.5
same,SPOT peptide array binding signal intensity,ScLsb1,123
same,SPOT peptide array binding signal intensity,ScLsb2,5
same,SPOT peptide array binding signal intensity,ScLsb3,86
same,SPOT peptide array binding signal intensity,ScLsb4,≤ 0
same,SPOT peptide array binding signal intensity,ScMyo3,≤ 0
same,SPOT peptide array binding signal intensity,ScMyo5,1.5
same,SPOT peptide array binding signal intensity,ScNbp2,17
same,SPOT peptide array binding signal intensity,ScPex13,≤ 0
same,SPOT peptide array binding signal intensity,ScRvs167,5.67
same,SPOT peptide array binding signal intensity,ScSho1,35
same,SPOT peptide array binding signal intensity,ScSla1-D1-D2,394
same,SPOT peptide array binding signal intensity,ScSla1-D3,32
same,SPOT peptide array binding signal intensity,SpAbp1-D1,59
same,SPOT peptide array binding signal intensity,SpBbc1,≤ 0
same,SPOT peptide array binding signal intensity,SpBzz1-D1,134
same,SPOT peptide array binding signal intensity,SpBzz1-D2,≤ 0
same,SPOT peptide array binding signal intensity,SpCyk3,≤ 0
same,SPOT peptide array binding signal intensity,SpHof1,7.75
same,SPOT peptide array binding signal intensity,SpHof1-2,1.25
same,SPOT peptide array binding signal intensity,SpHof1-3,89.8
same,SPOT peptide array binding signal intensity,SpHse1,≤ 0
same,SPOT peptide array binding signal intensity,SpLsb1,45.2
same,SPOT peptide array binding signal intensity,SpLsb4,2
same,SPOT peptide array binding signal intensity,SpMyo1,0.5
same,SPOT peptide array binding signal intensity,SpNbp2,3
same,SPOT peptide array binding signal intensity,SpPex13,≤ 0
same,SPOT peptide array binding signal intensity,SpRvs167,1.67
same,SPOT peptide array binding signal intensity,SpSla1-D1-D2,≤ 0
same,SPOT peptide array binding signal intensity,SpSla1-D3,≤ 0
